From PubChem BioAssay (EPA / NIEHS)
Several values for one entry are separate records, joined by “and”; a condition that tells them apart may be missing. Identical values can stand only once. A structure can be active in one record and inactive in another. Activity calls are given as the source filed them. Rule for the calls: active = hit-call score of the fitted dose curve at least 0.9, where 1 is the maximum; inactive = score below 0.9.

How the values were obtained:
[1] = ATG_ISRE_CIS: Attagene CIS-FACTORIAL HepG2 Assay for human Interferon Regulatory Factor 1 (IRF1) binding to an Interferon-Stimulated Response Element (ISRE) (AID 2282948); conditions: HepG2 ISRE cis-reporter (Attagene), mRNA transcription readout; actives raise or lower the signal
Method in brief: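 Multiplexed mRNA reporter readout in human liver HepG2 cells: cis-element-driven reporters transfected, compound added for 24 h, transcripts amplified, fluorescently labelled and sized by capillary electrophoresis; curve fitting bidirectional against DMSO.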

[2] = ATG_M_32_CIS: Attagene CIS-FACTORIAL HepG2 Assay for M32 Transcription Factor (Internal Marker) (AID 2282949); conditions: HepG2 Attagene cis-factorial M32 reporter, mRNA; actives raise or lower the signal;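 note: background control marker of the multiplexed CIS panel rather than a real target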
Method in brief: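 Using DMSO as baseline, bidirectional curve fits were applied to reporter mRNA signals. These came from transiently transfected HepG2 cells exposed for 24 h, with RNA analysed by RT-PCR, FAM primer extension, HpaI digestion and CE.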

[3] = ATG_M_06_CIS: Attagene CIS-FACTORIAL HepG2 Assay for M06 Transcription Factor (Internal Marker) (AID 2282950); conditions: HepG2 Attagene CIS-FACTORIAL M06 internal marker reporter; actives raise or lower the signal
Method in brief: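 Serves as a background control readout. Transfected HepG2 exposed to compounds for 24 h, then reporter transcripts quantified by fluorescent RT-PCR and capillary electrophoresis. Both directions fitted against DMSO baseline.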

[4] = target: Hypoxia-inducible factor 1-alpha (Homo sapiens) (UniProt Q16665); experiment: ATG_HIF1a_CIS: Attagene CIS-FACTORIAL HepG2 Assay for human Hypoxia Inducible Factor 1 (HIF1A) (AID 2282951); conditions: HepG2 Attagene cis-factorial HIF1a reporter transcription; actives raise or lower the signal
Method in brief: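 In this multiplexed cell assay, HepG2 cells bearing transfected cis reporters are dosed for 24 h and reporter mRNA is read by RT-PCR plus capillary electrophoresis; signal increases and decreases are both scored against DMSO.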

[5] = target: Hepatocyte nuclear factor 6 (Homo sapiens) (UniProt Q9UBC0); experiment: ATG_HNF6_CIS: Attagene CIS-FACTORIAL HepG2 Assay for human Hepatocyte Nuclear Factor 6 (HNF6) (AID 2282952); conditions: HepG2 Attagene cis-factorial HNF6 reporter transcription; actives raise or lower the signal
Method in brief: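 Endogenous transcription factor activity in human HepG2 liver cells was captured through cis-regulated reporter constructs. After 24 h treatment, reporter mRNA was measured by RT-PCR with capillary electrophoresis, and activity was fitted in both directions relative to DMSO.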

[6] = target: Heat shock factor protein 1 (Homo sapiens) (UniProt Q00613); experiment: ATG_HSE_CIS: Attagene CIS-FACTORIAL HepG2 Assay for human Heat Shock Transcription Factor 1 (HSE) (AID 2282953); conditions: HepG2 HSE cis-reporter, Attagene RNA transcription; actives raise or lower the signal
Method in brief: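 Endogenous transcription factor activity in transiently transfected HepG2, read as reporter mRNA by RT-PCR with fluorescent capillary electrophoresis after 24 h. Gain or loss of signal fitted versus DMSO baseline.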

[7] = ATG_MRE_CIS: Attagene CIS-FACTORIAL HepG2 Assay for human Metal Responsive Element (MRE) (AID 2282954); conditions: HepG2 MRE cis-reporter transcription, Attagene multiplex; actives raise or lower the signal
Method in brief: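 Multiplexed cis-reporter assay in human HepG2 liver cells, 24 h incubation with test chemical. Reporter transcripts measured by RT-PCR and capillary electrophoresis; values from bidirectional curve fitting versus DMSO.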

[8] = ATG_PBREM_CIS: Attagene CIS-FACTORIAL HepG2 Assay for human Phenobarbital-responsive Enhancer Module (PBREM) (AID 2282955); conditions: HepG2 PBREM cis-reporter, Attagene multiplexed transcription; actives raise or lower the signal
Method in brief: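 After a 24 h incubation with test chemical, transfected HepG2 cells yield total RNA; reporter-specific RT-PCR products are fluorescently labelled, HpaI-digested and resolved by capillary electrophoresis against ROX size standards.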

[9] = target: Paired box protein Pax-6 (Homo sapiens) (UniProt P26367); experiment: ATG_Pax6_CIS: Attagene CIS-FACTORIAL HepG2 Assay for human Paired Box 6 (PAX6) (AID 2282956); conditions: HepG2 CIS-FACTORIAL PAX6 reporter transcription, RNA readout; actives raise or lower the signal
Method in brief: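 Fluorescent RT-PCR products separated by capillary electrophoresis report PAX6-linked promoter mRNA in HepG2 cells 24 h post-dose. Curves fitted bidirectionally, DMSO as negative control.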

[10] = ATG_PXRE_CIS: Attagene CIS-FACTORIAL HepG2 Assay for human Pregnane X Receptor Element (PXRE) (AID 2282957); conditions: HepG2 Attagene CIS-FACTORIAL PXRE reporter, mRNA; actives raise or lower the signal
Method in brief: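 Endogenous transcription factor activity in HepG2 was gauged through induction of reporter mRNA driven by a cis-regulating promoter element, sampled 24 h post-treatment. Activity was fitted in both directions against DMSO negative control.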

[11] = ATG_PPRE_CIS: Attagene CIS-FACTORIAL HepG2 Assay for human Peroxisome Proliferator-activated Response Element (PPRE) (AID 2282958); conditions: HepG2 PPRE cis-element reporter, Attagene transcription factor profiling; actives raise or lower the signal
Method in brief: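 Multiplexed reporter transcription units under cis-regulatory promoters were transfected into HepG2 cells to capture endogenous factor activity. A 24 h incubation preceded RNA isolation and fluorescent RT-PCR fragment analysis.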

[12] = ATG_RORE_CIS: Attagene CIS-FACTORIAL HepG2 Assay for human RAR-related Orphan Receptor Element (RORE) (AID 2282959); conditions: HepG2 Attagene cis-factorial RORE reporter, mRNA; actives raise or lower the signal
Method in brief: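 Fluorescence intensity of reporter-specific cDNA fragments, separated by capillary electrophoresis, gives the signal. Source: HepG2 liver cells transiently transfected with cis-element reporters and exposed 24 h; DMSO-normalized bidirectional fit.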

[13] = ATG_Sox_CIS: Attagene CIS-FACTORIAL HepG2 Assay for human SRY-box transcription factor (SOX) (AID 2282960); conditions: HepG2 Attagene cis-factorial SOX reporter, mRNA; actives raise or lower the signal
Method in brief: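 After 24 h of chemical treatment, transfected HepG2 reporter cells are lysed for total RNA. Transcript levels come from RT-PCR with labelled primer extension and capillary electrophoresis, analysed bidirectionally versus DMSO.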

[14] = target: Transcription factor Sp1 (Homo sapiens) (UniProt P08047); experiment: ATG_Sp1_CIS: Attagene CIS-FACTORIAL HepG2 Assay for human Specificity Protein 1 (Sp1) (AID 2282961); conditions: HepG2 Sp1 cis-reporter transcription, actives raise or lower the signal
Method in brief: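 Sp1-driven reporter mRNA, read as capillary electrophoresis fluorescence after RT-PCR, in transiently transfected HepG2 cells dosed for 24 h; signal change in either direction relative to DMSO.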

[15] = ATG_SREBP_CIS: Attagene CIS-FACTORIAL HepG2 Assay for human Sterol Regulatory Element Binding (SREBP) (AID 2282962); conditions: HepG2 Attagene cis-factorial SREBP reporter, mRNA; actives raise or lower the signal
Method in brief: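 Endogenous factor activity is measured in HepG2 through multiplexed reporter units under cis-element control. Following a 24 h incubation, reporter transcripts are reverse-transcribed, PCR-amplified and sized by capillary electrophoresis; activity is fitted in both directions relative to DMSO.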

[16] = target: Signal transducer and activator of transcription 3 (Homo sapiens) (UniProt P40763); experiment: ATG_STAT3_CIS: Attagene CIS-FACTORIAL HepG2 Assay for human Signal Transducer and Activator of Transcription 3 (STAT3) (AID 2282963); conditions: HepG2, Attagene cis-factorial STAT3 reporter transcription; actives raise or lower the signal
Method in brief: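 Cis-factorial format: endogenous transcription factors in HepG2 drive transfected reporter units. After 24 h treatment, reporter RNA was reverse-transcribed, amplified, FAM-labelled and HpaI-digested before CE analysis; activity scored in both directions against DMSO.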

[17] = ATG_TCF_b_cat_CIS: Attagene CIS-FACTORIAL HepG2 Assay for human T-Cell-Factor with beta-catenin (TCF/b-cat) (AID 2282965); conditions: HepG2 TCF/beta-catenin cis-reporter transcription, actives raise or lower the signal
Method in brief: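 Endogenous TCF/LEF activity read as reporter transcript level via RT-PCR and capillary electrophoresis fluorescence in transfected HepG2, 24 h exposure; gain or loss of signal fitted against DMSO controls.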

[18] = ATG_TAL_CIS: Attagene CIS-FACTORIAL HepG2 Assay for human TAL Basal Promoter (AID 2282966); conditions: HepG2 Attagene cis-factorial TAL promoter reporter; actives raise or lower the signal;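 note: background control endpoint measuring basal TAL promoter reporter mRNA not a specific factor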
Method in brief: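 Endogenous transcription-factor activity is sensed in HepG2 cells through transfected cis-promoter reporter constructs. After 24 h dosing, reporter transcripts are quantified by RT-PCR and capillary electrophoresis. Gain or loss of signal is fitted relative to DMSO.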

[19] = ATG_TGFb_CIS: Attagene CIS-FACTORIAL HepG2 Assay for human Transforming Growth Factor (TGF) (AID 2282967); conditions: HepG2 Attagene CIS TGFb reporter, mRNA transcription; actives raise or lower the signal
Method in brief: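 Endogenous TGFB1-linked transcription factor activity read as reporter mRNA via RT-PCR and capillary electrophoresis, 24 h after dosing transiently transfected HepG2 cells. Gain or loss of signal fitted relative to DMSO.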

[20] = ATG_TA_CIS: Attagene CIS-FACTORIAL HepG2 Assay for human TA Basal Promoter (AID 2282964); conditions: HepG2 Attagene CIS-factorial TA basal promoter reporter; actives raise or lower the signal
Method in brief: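 Background-control readout: TA basal promoter reporter mRNA, fitted in both directions relative to DMSO. Measured by RT-PCR and capillary electrophoresis 24 hours after treating HepG2 human liver cells transiently carrying multiplexed cis-regulated reporter constructs.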

Measured: AC50

Sequence of Hypoxia-inducible factor 1-alpha (Homo sapiens) (Q16665 whole entry, looked up): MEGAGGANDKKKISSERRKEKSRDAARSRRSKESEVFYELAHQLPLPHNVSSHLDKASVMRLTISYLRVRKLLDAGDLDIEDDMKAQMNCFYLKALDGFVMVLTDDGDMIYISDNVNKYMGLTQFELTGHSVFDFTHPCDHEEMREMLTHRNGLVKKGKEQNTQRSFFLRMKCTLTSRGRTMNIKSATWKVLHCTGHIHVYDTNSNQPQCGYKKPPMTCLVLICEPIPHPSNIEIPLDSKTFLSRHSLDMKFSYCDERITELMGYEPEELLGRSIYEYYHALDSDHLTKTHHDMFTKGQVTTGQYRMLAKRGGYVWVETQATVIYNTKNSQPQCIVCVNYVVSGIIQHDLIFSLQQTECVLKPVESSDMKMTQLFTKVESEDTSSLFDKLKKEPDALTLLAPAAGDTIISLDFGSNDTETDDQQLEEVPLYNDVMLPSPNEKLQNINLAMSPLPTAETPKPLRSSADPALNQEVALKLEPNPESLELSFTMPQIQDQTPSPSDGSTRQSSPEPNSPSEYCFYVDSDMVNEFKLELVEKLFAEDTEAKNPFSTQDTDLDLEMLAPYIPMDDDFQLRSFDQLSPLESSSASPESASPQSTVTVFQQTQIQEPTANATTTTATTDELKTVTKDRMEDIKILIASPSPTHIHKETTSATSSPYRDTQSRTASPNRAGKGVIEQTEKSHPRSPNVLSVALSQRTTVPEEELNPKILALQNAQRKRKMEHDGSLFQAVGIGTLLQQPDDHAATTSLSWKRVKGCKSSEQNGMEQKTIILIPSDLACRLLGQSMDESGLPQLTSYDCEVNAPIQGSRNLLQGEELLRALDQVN
Sequence of Signal transducer and activator of transcription 3 (Homo sapiens) (P40763 whole entry, looked up): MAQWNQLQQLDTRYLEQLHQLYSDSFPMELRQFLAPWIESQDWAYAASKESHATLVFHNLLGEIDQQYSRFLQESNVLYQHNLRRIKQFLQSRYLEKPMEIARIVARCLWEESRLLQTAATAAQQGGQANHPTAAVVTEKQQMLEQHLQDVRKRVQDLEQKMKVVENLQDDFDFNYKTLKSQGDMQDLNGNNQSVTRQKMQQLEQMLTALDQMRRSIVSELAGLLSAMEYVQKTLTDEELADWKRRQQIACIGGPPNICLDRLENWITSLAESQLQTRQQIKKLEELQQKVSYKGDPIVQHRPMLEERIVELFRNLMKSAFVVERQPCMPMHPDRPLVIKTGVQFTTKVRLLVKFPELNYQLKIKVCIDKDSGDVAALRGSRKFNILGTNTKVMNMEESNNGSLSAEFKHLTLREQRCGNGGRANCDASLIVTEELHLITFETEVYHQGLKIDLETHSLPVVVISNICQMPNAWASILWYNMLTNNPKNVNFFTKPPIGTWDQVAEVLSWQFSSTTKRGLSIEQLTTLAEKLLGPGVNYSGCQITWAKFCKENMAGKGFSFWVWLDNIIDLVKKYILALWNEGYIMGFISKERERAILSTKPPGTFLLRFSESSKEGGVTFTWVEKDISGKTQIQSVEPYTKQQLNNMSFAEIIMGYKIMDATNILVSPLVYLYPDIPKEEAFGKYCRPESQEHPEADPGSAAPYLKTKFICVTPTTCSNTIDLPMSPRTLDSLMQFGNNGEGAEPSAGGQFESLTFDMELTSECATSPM
Sequence of Hepatocyte nuclear factor 6 (Homo sapiens) (Q9UBC0 whole entry, looked up): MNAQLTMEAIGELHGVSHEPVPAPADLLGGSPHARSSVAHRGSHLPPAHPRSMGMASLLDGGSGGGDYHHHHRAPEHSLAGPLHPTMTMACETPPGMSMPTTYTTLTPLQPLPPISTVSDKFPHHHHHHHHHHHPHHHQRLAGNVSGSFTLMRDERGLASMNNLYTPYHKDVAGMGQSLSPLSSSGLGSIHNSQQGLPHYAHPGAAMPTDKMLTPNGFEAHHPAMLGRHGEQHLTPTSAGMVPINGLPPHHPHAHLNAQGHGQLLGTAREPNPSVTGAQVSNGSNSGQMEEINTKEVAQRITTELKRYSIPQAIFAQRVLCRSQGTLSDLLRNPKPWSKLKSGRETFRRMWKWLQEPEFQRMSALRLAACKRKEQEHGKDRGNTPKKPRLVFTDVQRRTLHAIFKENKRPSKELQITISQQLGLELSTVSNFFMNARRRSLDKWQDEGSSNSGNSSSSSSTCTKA
Sequence of Paired box protein Pax-6 (Homo sapiens) (P26367 whole entry, looked up): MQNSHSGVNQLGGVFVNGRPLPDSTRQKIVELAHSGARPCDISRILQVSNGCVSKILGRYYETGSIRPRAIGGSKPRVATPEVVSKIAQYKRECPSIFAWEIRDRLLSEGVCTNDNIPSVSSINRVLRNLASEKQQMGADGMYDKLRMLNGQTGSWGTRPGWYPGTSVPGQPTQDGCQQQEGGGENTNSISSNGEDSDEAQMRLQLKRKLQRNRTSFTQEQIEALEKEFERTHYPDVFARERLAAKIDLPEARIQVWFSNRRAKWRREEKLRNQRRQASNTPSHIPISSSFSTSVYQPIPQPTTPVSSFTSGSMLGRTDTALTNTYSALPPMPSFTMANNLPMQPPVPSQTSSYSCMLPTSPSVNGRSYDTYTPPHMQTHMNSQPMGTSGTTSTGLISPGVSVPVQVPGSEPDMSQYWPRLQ
Sequence of Transcription factor Sp1 (Homo sapiens) (P08047 whole entry, looked up): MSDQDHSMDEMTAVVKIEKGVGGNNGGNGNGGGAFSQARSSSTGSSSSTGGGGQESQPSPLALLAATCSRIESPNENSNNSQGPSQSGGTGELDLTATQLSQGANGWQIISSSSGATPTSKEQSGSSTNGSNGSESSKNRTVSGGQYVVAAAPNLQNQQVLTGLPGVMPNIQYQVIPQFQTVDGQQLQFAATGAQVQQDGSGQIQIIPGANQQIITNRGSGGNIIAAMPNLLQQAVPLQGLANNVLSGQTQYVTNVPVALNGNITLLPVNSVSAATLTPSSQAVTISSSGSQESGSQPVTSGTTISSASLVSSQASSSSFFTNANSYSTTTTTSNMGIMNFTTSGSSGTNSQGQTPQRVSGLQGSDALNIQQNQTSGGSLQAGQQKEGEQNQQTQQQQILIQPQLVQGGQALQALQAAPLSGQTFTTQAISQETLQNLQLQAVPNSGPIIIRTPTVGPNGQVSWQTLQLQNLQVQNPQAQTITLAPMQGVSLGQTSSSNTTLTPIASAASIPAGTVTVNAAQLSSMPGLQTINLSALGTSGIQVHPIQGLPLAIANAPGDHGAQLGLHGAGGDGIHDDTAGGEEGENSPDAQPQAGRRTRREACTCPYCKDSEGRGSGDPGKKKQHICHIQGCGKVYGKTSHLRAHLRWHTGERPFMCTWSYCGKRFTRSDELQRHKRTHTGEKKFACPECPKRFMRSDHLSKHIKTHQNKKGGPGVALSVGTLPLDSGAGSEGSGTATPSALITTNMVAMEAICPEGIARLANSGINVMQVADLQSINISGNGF
Sequence of Heat shock factor protein 1 (Homo sapiens) (Q00613 whole entry, looked up): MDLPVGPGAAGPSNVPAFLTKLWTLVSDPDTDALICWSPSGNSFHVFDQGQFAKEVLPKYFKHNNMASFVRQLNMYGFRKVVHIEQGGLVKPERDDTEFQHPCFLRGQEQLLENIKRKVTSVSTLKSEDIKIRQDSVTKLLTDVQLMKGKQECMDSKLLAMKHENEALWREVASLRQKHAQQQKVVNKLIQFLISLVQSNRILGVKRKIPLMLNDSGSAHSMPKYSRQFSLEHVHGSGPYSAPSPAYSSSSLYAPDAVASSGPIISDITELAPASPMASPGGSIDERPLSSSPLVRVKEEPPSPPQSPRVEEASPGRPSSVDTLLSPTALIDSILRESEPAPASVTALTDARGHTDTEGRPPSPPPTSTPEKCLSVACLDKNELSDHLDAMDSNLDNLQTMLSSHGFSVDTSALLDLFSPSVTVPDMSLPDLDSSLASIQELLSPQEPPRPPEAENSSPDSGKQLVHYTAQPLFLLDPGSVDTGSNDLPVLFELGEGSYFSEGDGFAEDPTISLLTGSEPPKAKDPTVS

CC[N+](CC)(CC)CC
not listed: [19] | [20]
inactive: all other assays above

O=c1oc2ccccc2c(O)c1C(CC(O)c1ccc(-c2ccc(Br)cc2)cc1)c1ccccc1 (centres undefined)
active: [1] 24.9 µM | [4] 14.6 µM | [6] 48.7 µM and 59.6 µM | [7] 40.3 µM and 31.9 µM | [8] 31.7 µM | [9] 46.5 µM and 31.9 µM | [10] 8.03 µM and 7.59 µM | [11] 10.8 µM and 227 nM | [14] 14.4 µM | [15] 8.18 µM | [17] 21.1 µM and 11.5 µM
inactive: [1] | [2] | [3] | [4] | [8] | [12] | [13] | [14] | [15] | [16] | [19]

COc1ccc(N)cc1
active: [4] 181 µM
inactive: [1] | [2] | [3] | [4] | [6] | [7] | [9] | [10] | [11] | [12] | [13] | [14] | [15] | [16] | [20] | [18] | [19]

C[As+](C)(C)CC(=O)[O-]
not listed: [17] | [18]
inactive: all other assays above

ClCc1ccccc1CCl
active: [1] 45.9 µM | [5] 23.1 µM | [6] 21.7 µM | [9] 25.7 µM | [10] 18.3 µM | [13] 22.6 µM | [14] 33.4 µM | [16] 33.4 µM | [17] 22.4 µM | [18] 16.5 µM
inactive: [2] | [3] | [4] | [7] | [8] | [11] | [12] | [15] | [19]

CC1(C)[C@H](C(=O)O[C@H](C#N)c2cccc(Oc3ccccc3)c2)[C@@H]1/C=C(\Cl)C(F)(F)F
active: [8] 1.16 µM | [10] 384 nM and 683 nM
inactive: [1] | [2] | [3] | [4] | [5] | [6] | [7] | [8] | [9] | [11] | [12] | [13] | [14] | [15] | [16] | [20] | [17] | [18] | [19]

CCCCCCCCCCCCOS(=O)(=O)O
active: [4] 11.1 µM | [7] 2.2 µM | [16] 11.1 µM
inactive: [1] | [2] | [3] | [4] | [5] | [7] | [10] | [13] | [14] | [15] | [16] | [20] | [17] | [18] | [19]

CN(C)c1ccc(N=O)cc1
active: [1] 9.25 µM | [6] 25.4 µM
not listed: [17]
inactive: all other assays above

C[CH2][Hg][S]c1ccccc1C(=O)O
active: [1] 6.49 µM | [5] 4.19 µM | [7] 3.71 µM | [9] 4.42 µM | [10] 5.8 µM | [11] 814 nM | [12] 2.97 µM | [13] 2.56 µM | [15] 2.66 µM | [17] 6.54 µM | [18] 1.87 µM
inactive: [2] | [3] | [4] | [6] | [8] | [16] | [19]

CCOC(=O)CCN(SN(C)C(=O)Oc1cccc2c1OC(C)(C)C2)C(C)C
active: [6] 184 µM | [7] 142 µM | [10] 26.5 µM | [15] 100 µM
not listed: [18] | [19]
inactive: all other assays above

CC(C)[N+](=O)[O-]
inactive: all assays above

CC(C)(C#N)N=NC(C)(C)C#N
active: [10] 79.6 µM
inactive: all other assays above
